The list is not random: actives were taken first. Their share in the collection is about 12%.
Sfp PPTase inh – blocks B. subtilis Sfp PPTase activity; AID 1490; Q9F4F7; Biochemical Sfp PPTase activity, qHTS; hit rate 3.5% among 310,000; Potency, µM, for the others: largest response in the series, negative = inhibition, actives largely listed as inhibitors;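 further: the enzyme is Sfp with the accession as filed and its product quenches rhodamine fluorescence; 0% = enzyme reaction without inhibitor and -100% = no enzyme wells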
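With Hepes-Na pH 7.6 buffer containing 10 mM MgCl2, Sfp (15 nM) modified BHQ-2-YbbR (12.5 uM) using rhodamine-CoA (5 uM). Two reads 30 minutes apart at 525/598 nm yielded each well's rate.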
BAZ2B block – blocks human BAZ2B; Q9UIF8; AlphaScreen BAZ2B-H3K14Ac peptide displacement; Potency, µM (titrated, usually from 114 µM), for the others: top-dose activity change, negative = inhibition, actives largely listed as inhibitors; hit rate 4.4% among 360,000; AID 504333; further: on the % scale 0 is the no-effect control and ±100 the full control effect; nearly all actives have a fitted effect of over 60% in size
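AlphaScreen luminescence quantifies BAZ2B engagement of H3K14Ac peptide; the protein and biotinylated peptide are both at 50 nM final, buffer PBS pH 7.4 with 0.01% Tween-20, all steps at room temperature.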
HP1b chromo inh – HP1-beta chromodomain-methylated histone interaction inhibition; P83916; AlphaScreen HP1-beta / biotin-H3K9me3 peptide binding; Potency, µM (highest dose often 114 µM), inactives show at the highest dose activity change, negative = inhibition, usual class: inhibitors; hit rate 0.56% among 390,000; AID 540317; further: nearly all actives have a fitted effect of over 70% in size
Target sequence (P83916 whole entry, looked up): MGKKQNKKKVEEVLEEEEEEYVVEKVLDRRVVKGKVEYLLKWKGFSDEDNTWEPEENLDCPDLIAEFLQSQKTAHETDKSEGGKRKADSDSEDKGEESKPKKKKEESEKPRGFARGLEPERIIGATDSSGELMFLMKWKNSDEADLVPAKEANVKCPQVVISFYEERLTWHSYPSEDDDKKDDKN
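Compound inhibition of the preformed complex between 50 nM HP1-beta and 50 nM biotinylated H3K9me3 peptide was read by AlphaScreen. Buffer was PBS pH 7.4 with 0.01% Tween-20. Incubations ran 30 min at room temperature, with 10 ug/mL donor/acceptor beads.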
JMJD2A Tudor inh – inhibitors of human JMJD2A Tudor domain | O75164 | AlphaScreen JMJD2A-Tudor / H3K4me3 peptide binding | Potency, µM (highest dose often 114 µM), for inactives: at the top dose activity change, negative = inhibition, actives largely listed as inhibitors | hit rate 4.4% among 390,000 | AID 504339; further: on the % scale 0 is the no-effect control and ±100 the full control effect; nearly all actives have a fitted effect of over 50% in size
L3MBTL1 inh – blocks human L3MBTL1. hit rate 0.66% among 230,000. AlphaScreen L3MBTL1–H3K9me1 peptide binding. AID 485360. Potency, µM (top dose mostly 57.1 µM), for the others: top-dose activity, negative = inhibition, hits mostly inhibitors; further: on the % scale 0 is the no-effect control and ±100 the full control effect; nearly all actives have a fitted effect of over 60% in size
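Read-out is AlphaScreen signal from streptavidin donor and nickel chelate acceptor beads (10 ug/mL final each) bridging L3MBTL1 (50 nM) and biotinylated K9-monomethylated H3(1-15) peptide (75 nM), after 30 min compound exposure at room temperature.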
G9a inh – G9a (human) methyltransferase inhibition | Potency, µM (highest dose often 102 µM), inactives show at the top dose activity, negative = inhibition, actives largely listed as inhibitors | G9a H3K9 monomethylation, AlphaScreen, 2 h | Q96KQ7 | hit rate 8.8% among 350,000; further: on the % scale 0 is the no-effect control and ±100 the full control effect; nearly all actives have a fitted effect of over 75% in size
Target sequence (Q96KQ7 913-1193 limits assumed): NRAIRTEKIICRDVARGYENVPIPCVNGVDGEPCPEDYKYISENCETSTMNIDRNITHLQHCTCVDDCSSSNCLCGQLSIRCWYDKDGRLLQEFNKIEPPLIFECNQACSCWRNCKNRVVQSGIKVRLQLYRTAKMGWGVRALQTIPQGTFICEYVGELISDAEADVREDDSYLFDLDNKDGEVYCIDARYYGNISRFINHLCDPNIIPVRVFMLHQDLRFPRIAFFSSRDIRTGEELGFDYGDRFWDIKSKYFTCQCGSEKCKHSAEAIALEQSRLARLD
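Using a bead-based AlphaScreen, monomethylated H3K9 product from 2 h room-temperature reactions (G9a 20 nM, peptide 500 nM, SAM 20 uM) was detected with 0.5 ug/mL rabbit anti-H3K9me1 antibody.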
* marks the source's active call; other numbers are inactive results; ? = inconclusive; nt = no result shown; ! = not active in a repeat; [ ] = remark or other dose. The call rests on the fitted dose curve; in most records, active means well fitted curve in the direction sought with a large enough effect; inconclusive means small, poorly fitted or top-dose-only effect, or another doubt; inactive means no such curve, though single readings can be large; an effect the other way counts as inactive or inconclusive. Potency means the concentration at half of the fitted maximal effect.

SMILES	Sfp PPTase inh	BAZ2B block	HP1b chromo inh	JMJD2A Tudor inh	L3MBTL1 inh	G9a inh
CCC1CSC(Nc2ccc(C(=O)/C=C/c3cccc(C)c3)cc2)=N1 (stereo unspecified)	-1%	?	28%	-30%	-4%	2.8µM*
COc1cccc(NC(=O)CN(C)C(=O)c2ccc3[nH]c4c(c3c2)CC(C)CC4)c1 (stereo unspecified)	nt	40µM*	8%	?	-9%	35µM*
COC(=O)CSc1nc2nc(C)c(Br)cc2[nH]1	-16%	2%	21%	-32%	nt	7.9µM*
CC12CC(c3ccccc3O1)N(C(=O)c1ccco1)C(=S)N2c1ccccc1 (stereo unspecified)	-7%	?	-1%	-28%	nt	40µM*
CCC1CCC2(CC1)NC(=O)N(CC(=O)Nc1cccc(S(=O)(=O)N(C)c3ccccc3)c1)C2=O (stereo unspecified)	nt	-6%	46%	-27%	-5%	5.6µM*
CCOc1ncccc1C(=O)OCC(=O)c1cc(C)n(Cc2ccco2)c1C	-27%	50µM*	-3%	?	-16%	?
Cn1c(-c2ccco2)n[nH]c1=S	-14%	-13%	22%	7.9µM*	8%	4.5µM*
Cc1ccnc(NS(=O)(=O)c2ccc(NC(=O)CC(C)c3ccccc3)cc2)n1 (stereo unspecified)	5%	3%	33%	4%	nt	-20%
CCOC(=O)C1CCN(Cc2cccc(Oc3ccc(Cl)cc3)c2)CC1	-26%	?	-30%	28µM*	10%	?
CCOC(=O)/C(C#N)=C1/C(=O)N(Cc2ccccc2)c2ccccc21	45µM*	25µM*	14µM*	25µM*	nt	25µM*
Cc1ccc2occ(C3NC(C(=O)O)CS3)c(=O)c2c1 (stereo unspecified)	14µM*	50µM*	44%	4%	-7%	5µM*
CN(C)CCCNCCCNC(=O)/C=N/O	-7%	-6%	12%	?	nt	32µM*
CCCCCn1c(=O)c2ccccc2n2c(=S)[nH]nc12	56µM*	-33%	0%	6.3µM*	nt	1.4µM*
COc1ccc(-c2nc3c(c(SCC(=O)Nc4cccc(O)c4)n2)Cc2c(CO)cnc(C)c2O3)cc1	-7%	?	13%[57 µM]	-35%	nt	11µM*!
O=C(CSc1ccc2nnc(-c3cccnc3)n2n1)Nc1ccccc1C(F)(F)F	12%	6%	35%	0%	nt	-20%
Nc1nnnn1CC(=O)N/N=C/c1cccs1	8%	-10%	37%	-22%	-1%	-6%
CC(=O)C1=C(O)C(=O)N(c2cccnc2)C1c1cccc([N+](=O)[O-])c1 (stereo unspecified)	1%	-21%	-5%	-31%	nt	?
COc1ccc(C(=O)N2CCN(Cc3ccccc3)CC2)cc1[N+](=O)[O-]	9%	?	21%	-11%	7%	13%
CC(=O)Oc1ccc(N2C(=O)C3C(C2=O)C(C(=O)c2ccc(Cl)cc2)N2CCCC32)cc1 (stereo unspecified)	-1%	-32%	?	45µM*	5%	-112%[12.7 µM]
COc1ccc(S(=O)(=O)/N=C2/C=CC(=O)C(C)=C2C)cc1	79µM*	-8%	?	-35%	-3%	?
COc1ccccc1NC(=O)c1ccccc1Nc1ccccc1	-8%	9%	42%	10%	nt	27%
CCc1ccccc1NC(=O)CCS(=O)(=O)c1cccc2nonc12	nt	7%	33%	-10%	nt	-12%[59 µM]
COc1ccc(C(=O)CC(=O)C(=O)Nc2ccccc2)cc1	-15%	71µM*	50%	-14%	nt	-1%
O=S(=O)(c1cccs1)N1CCN(CC(O)COc2cccc(Br)c2)CC1 (stereo unspecified)	-26%	79µM*	?	3.2µM*	nt	?
Cc1cccc(N2C(=O)/C(=C/c3ccccn3)SC2=S)c1	1%	-2%	28%	-4%	-2%	nt
SMILES	Sfp PPTase inh	BAZ2B block	HP1b chromo inh	JMJD2A Tudor inh	L3MBTL1 inh	G9a inh
O=C(CCCN1C(=O)/C(=C/c2ccccc2Cl)SC1=S)Nc1ccccn1	-12%	?	?	18µM*	?	13µM*
CCC(=O)OC1=CN(Cc2ccccc2)S(=O)(=O)c2ccccc21	nt	16%	53%	10%	nt	-1%[59 µM]
O=C(Cc1csc(NC(=O)Nc2cccc(Cl)c2)n1)NCc1cccnc1	nt	?	23%	-24%	-10%	35µM*
Cc1cccc(NC(=O)Cn2c(=O)n(Cc3ccc4c(c3)OCO4)c(=O)c3oc4ccccc4c32)c1C	nt	-16%	19%	-11%	nt	-2%[59 µM]
COc1ccc(S(=O)(=O)N/N=C(/C)c2ccncc2)cc1	1%	0%	59%	-9%	nt	7.1µM*
COc1ccc(N2CCN(C(=O)c3ccc4c(c3)CCN4S(=O)(=O)c3ccccc3)CC2)cc1	9%	20µM*	32%	?	nt	28µM*
CCOC(=O)c1ccc(S(=O)(=O)Nc2cc(C(=O)O)ccc2Cl)cc1	?	-15%	10%	-20%	-11%	7.9µM*
CN(C)CCNC(=O)Cn1nc(N2CCN(c3ccccc3)CC2)ccc1=O	nt	7%	56%	-17%	nt	?
CCc1ccc(NC(=O)CC2C(=O)N(c3ccc(F)cc3)C(=O)N2Cc2ccc(F)cc2)cc1 (stereo unspecified)	nt	-6%	17%	-14%	nt	6%[59 µM]
O=C(NNS(=O)(=O)c1ccc(Br)cc1)c1ccncc1	-4%	-28%	5%	?	4%	39%[0.501 µM]
Cc1cccc2cccnc12	nt	13%	75%	-12%	-5%	0%[0.501 µM]
O=C(Nc1nnc(S(=O)(=O)N2CCCC2)s1)c1ccc(F)cc1	nt	-17%	32%	-4%	nt	-22%[59 µM]
Cc1noc(C)c1C(=O)NNc1cc(Cl)ccc1Cl	-14%	-16%	1%	-8%	-5%	79µM*
Cc1ccc(NC(=O)[C@H](Cc2ccccc2)NC(=O)[C@@H]2Cc3ccccc3CN2)c(C)c1	17%	-20%[57.1 µM]	34%	-12%	nt	35µM*
COc1ccc2c(c1OC)C(=O)N1N=C(c3ccc(-c4ccccc4)cc3)CC21 (stereo unspecified)	7%	-12%	22%	-25%	5%	-5%
COc1cccc(C2C(C(C)=O)=C(O)C(=O)N2Cc2ccco2)c1 (stereo unspecified)	-18%	?	?	?	-1%	-3%[12.7 µM]

High-throughput results (PubChem)
